In PubChem BioAssay (EPA / NIEHS):
Results filed as inconclusive are left out. The source made the active and inactive calls. How the source made its calls: active means hit-call score of the fitted dose curve at least 0.9, where 1 is the maximum; inconclusive means response in the unintended direction; inactive means score below 0.9.

Columns and labels:
[1] = TOX21_p53_BLA_p2_viability: Viability Assessment in the Tox21 HCT-116 p53 Agonism Beta-lactamase Assay, Phase 2 (AID 2283591);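 further: compound exposure lasted 16 h at 37 °C; actives lower the ATP signal meaning cytotoxicity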
Method in brief: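 HCT116 p53-bla cells, 4000/well, dosed after 5 h plating (217-fold dilution of DMSO stocks) and incubated 16 h at 37C. Viability taken as cellular ATP by CellTiter-Glo luminescence after 30 min RT; signal loss marks cytotoxicity.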

[2] = molecular target: Cellular tumor antigen p53 (Homo sapiens) (UniProt P04637); assay: TOX21_p53_BLA_p2_ratio: Tox21 HCT-116 p53 Agonism Beta-lactamase Assay, Ratio, Phase 2 (AID 2283592)
Method in brief: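 Ratio endpoint: beta-lactamase cleavage of CCF4-AM, blue (460 nm) over green (530 nm). HCT116 reporter line; 16 h treatment, 37C; substrate 2 h RT.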

[3] = TOX21_p53_BLA_p3_viability: Viability Assessment in the Tox21 HCT-116 p53 Agonism Beta-lactamase Assay, Phase 3 (AID 2283593);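 further: cells exposed to compound for 16 h before reading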
Method in brief: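 HCT116 cells, 4000/well, dosed 5 h after plating by pin transfer (217-fold dilution from DMSO stock) and incubated 16 h at 37C, 5% CO2. Viability read as ATP luminescence with CellTiter-Glo after 30 min at room temperature.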

[4] = molecular target: Cellular tumor antigen p53 (Homo sapiens) (UniProt P04637); assay: TOX21_p53_BLA_p3_ratio: Tox21 HCT-116 p53 Agonism Beta-lactamase Assay, Ratio, Phase 3 (AID 2283596)
Method in brief: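 Cells were seeded at 4000/well, rested 5 h at 37C, then dosed with DMSO compound solutions (217-fold dilution) for 16 h. CCF4-AM substrate was loaded for 2 h at room temperature, and the 460/530 nm emission ratio was fitted for gain of signal versus DMSO.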

[5] = TOX21_p53_BLA_p4_viability: Viability Assessment in the Tox21 HCT-116 p53 Agonism Beta-lactamase Assay, Phase 4 (AID 2283597);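 further: hits lower the luminescence signal meaning cytotoxicity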
Method in brief: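 Cytotoxicity was inferred from loss of CellTiter-Glo luminescence. HCT116 cells had been dosed with compounds after 5 h plating, incubated 16 h at 37C and 5% CO2, and exposed to the CCF4-AM substrate for 2 h.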

[6] = molecular target: Cellular tumor antigen p53 (Homo sapiens) (UniProt P04637); assay: TOX21_p53_BLA_p5_ratio: Tox21 HCT-116 p53 Agonism Beta-lactamase Assay, Ratio, Phase 5 (AID 2283599)
Method in brief: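 HCT-116 p53-bla cells (4000/well) plated 5 h, dosed with compound (217-fold DMSO dilution) for 16 h at 37 C; CCF4-AM substrate 2 h at room temperature. Activity is the 460/530 nm emission ratio (405 nm excitation), fitted in gain-of-signal direction versus DMSO.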

[7] = molecular target: Cellular tumor antigen p53 (Homo sapiens) (UniProt P04637); assay: TOX21_p53_BLA_p4_ratio: Tox21 HCT-116 p53 Agonism Beta-lactamase Assay, Ratio, Phase 4 (AID 2283601)
Method in brief: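 HCT-116 p53 beta-lactamase reporter cells (4000/well) preincubated 5 h, then compound (217-fold dilution of DMSO stock) for 16 h at 37C. CCF4-AM substrate added 2 h at room temperature; 460/530 nm emission ratio fitted upward versus DMSO.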

Cellular tumor antigen p53 (Homo sapiens), sequence (P04637 whole entry, looked up): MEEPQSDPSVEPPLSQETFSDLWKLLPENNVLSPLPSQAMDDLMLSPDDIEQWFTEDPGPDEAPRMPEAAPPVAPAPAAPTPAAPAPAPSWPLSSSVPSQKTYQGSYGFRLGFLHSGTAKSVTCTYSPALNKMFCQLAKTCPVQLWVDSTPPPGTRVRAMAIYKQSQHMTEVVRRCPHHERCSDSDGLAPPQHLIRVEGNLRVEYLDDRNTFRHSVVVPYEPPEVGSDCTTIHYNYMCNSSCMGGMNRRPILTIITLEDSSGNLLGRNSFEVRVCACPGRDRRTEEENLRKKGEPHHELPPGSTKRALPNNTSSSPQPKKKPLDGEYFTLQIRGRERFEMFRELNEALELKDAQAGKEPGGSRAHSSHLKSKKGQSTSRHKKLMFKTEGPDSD

C=Cc1c(C)c2cc3[nH]c(cc4nc(cc5nc(cc1[nH]2)C(C)=C5CCC(=O)O)C(CCC(=O)O)=C4C)c(C)c3C=C
outcome [1]: inactive | outcome [2]: inactive | outcome [3]: inactive | outcome [4]: inactive | outcome [5]: inactive | outcome [6]: inactive | outcome [7]: inactive

COc1ccc2cc1Oc1cc3c(cc1OC)CC[N+](C)(C)[C@H]3Cc1ccc(cc1)Oc1c(OC)c(OC)cc3c1[C@@H](C2)[N+](C)(C)CC3
outcome [1]: inactive | outcome [2]: inactive | outcome [3]: inactive | outcome [4]: inactive | outcome [5]: inactive | outcome [6]: inactive | outcome [7]: inactive

CCC(C(=O)OCCN(CC)CC)c1ccccc1 (stereo unspecified)
outcome [1]: inactive | outcome [2]: inactive | outcome [3]: inactive | outcome [4]: inactive | outcome [5]: inactive | outcome [6]: inactive | outcome [7]: inactive

COc1cccc(O)c1O
outcome [1]: inactive | outcome [2]: inactive | outcome [3]: inactive | outcome [4]: inactive | outcome [5]: inactive | outcome [6]: inactive | outcome [7]: inactive

CC[C@H](NC(C)C)[C@H](O)c1ccc(O)c2[nH]c(=O)ccc12
outcome [1]: inactive | outcome [2]: inactive | outcome [3]: inactive | outcome [4]: inactive | outcome [5]: inactive | outcome [6]: inactive | outcome [7]: inactive

CC(=O)NCCCCCC(=O)O
outcome [1]: inactive | outcome [2]: inactive | outcome [3]: inactive | outcome [4]: inactive | outcome [5]: inactive | outcome [6]: inactive | outcome [7]: inactive

OCC(O)CS (stereo unspecified)
outcome [1]: inactive | outcome [2]: inactive | outcome [3]: inactive | outcome [4]: inactive | outcome [5]: inactive | outcome [6]: inactive | outcome [7]: inactive

Cc1ccsc1/C=C/C1=NCCCN1C
outcome [1]: inactive | outcome [2]: inactive | outcome [3]: inactive | outcome [4]: inactive | outcome [5]: inactive | outcome [6]: inactive | outcome [7]: inactive

CCN(CC)CCOc1ccc(-c2nc3cc(Cl)ccc3s2)cc1
AC50 [1]: 44.8 µM (active) | outcome [2]: inactive | outcome [3]: inactive | outcome [4]: inactive | AC50 [5]: 36.3 µM (active) | outcome [6]: inactive | outcome [7]: inactive

C[C@@H]1CCC[C@H](C)N1
outcome [1]: inactive | outcome [2]: inactive | outcome [3]: inactive | outcome [4]: inactive | outcome [5]: inactive | outcome [6]: inactive | outcome [7]: inactive

Cc1ncc(C[n+]2csc(CCOP(=O)(O)OP(=O)(O)O)c2C)c(N)n1
outcome [1]: inactive | outcome [2]: inactive | outcome [3]: inactive | outcome [4]: inactive | outcome [5]: inactive | outcome [6]: inactive | outcome [7]: inactive

O=[N+]([O-])c1ccc(Oc2ccc(N=C=S)cc2)cc1
outcome [1]: inactive | AC50 [2]: 12.9 µM (active) | outcome [3]: inactive | AC50 [4]: 8.52 µM (active) | outcome [5]: inactive | AC50 [6]: 10.8 µM (active) | AC50 [7]: 13.4 µM (active)

CC(C)Oc1ccc2c(=O)c(-c3ccccc3)coc2c1
outcome [1]: inactive | outcome [2]: inactive | outcome [3]: inactive | outcome [4]: inactive | outcome [5]: inactive | outcome [6]: inactive | outcome [7]: inactive
